Screening results deposited in PubChem BioAssay by several laboratories.
H9c2 protect: protects H9c2 cardiomyocytes from peroxide injury | protection from H2O2 cell death, % at 20 µM | H2O2 injury protection, ATPLite, 2 h | AID 588492 | 360,000 compounds, 0.63% hits;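 active means compounds giving at least 50% protection of heart cells from peroxide-induced death in the single-dose screen, raw or plate-pattern-corrected value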;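 further: 0% = DMSO wells with peroxide and 100% = DMSO wells without peroxide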
UBC9 SUMO inh: SUMOylation inhibition | P63279 | HTRF SUMOylation assay, SAE1/SAE2 + UBC9, in vitro | inhibition, % at 35 µM | 290,000 compounds, 0.36% hits | AID 2006; in the data active means inhibition above about 50%, passing the limit was not always enough
NTR1 ag: agonists of human neurotensin receptor NTR1; P30989; NTR1-U2OS beta-arrestin-GFP spot imaging, agonist mode; activation, % at 20 µM; 330,000 compounds, 0.17% hits; AID 493036;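 active means activation at or above 40% of the spot to cytoplasm intensity ratio, with at least 20 cells analyzed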;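 further: 0% = DMSO without peptide and 100% = 100 nM NTR1 peptide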
Target sequence (P30989 whole entry, looked up): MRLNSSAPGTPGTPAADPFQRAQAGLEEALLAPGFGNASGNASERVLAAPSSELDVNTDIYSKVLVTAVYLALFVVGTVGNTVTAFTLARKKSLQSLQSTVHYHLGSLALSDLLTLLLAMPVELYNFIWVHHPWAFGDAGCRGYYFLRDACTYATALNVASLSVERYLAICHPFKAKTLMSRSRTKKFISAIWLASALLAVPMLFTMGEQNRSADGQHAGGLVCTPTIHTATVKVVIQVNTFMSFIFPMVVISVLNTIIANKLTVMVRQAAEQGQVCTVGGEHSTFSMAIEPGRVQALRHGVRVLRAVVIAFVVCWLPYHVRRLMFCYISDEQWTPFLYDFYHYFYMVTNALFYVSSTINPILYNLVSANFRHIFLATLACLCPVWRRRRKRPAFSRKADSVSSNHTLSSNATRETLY
ALR H2O2 inh: blocks human ALR sulfhydryl oxidase activity | P55789 | inhibition, % (concentration not given with the values) | 290,000 compounds, 3.8% hits | AID 485317 | purified ALR, DTT oxidation, H2O2 HRP-luminol luminescence;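 active means mean replicate inhibition above about 79%, with every replicate also reaching it, limit read from the data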
Target sequence (P55789 whole entry, looked up): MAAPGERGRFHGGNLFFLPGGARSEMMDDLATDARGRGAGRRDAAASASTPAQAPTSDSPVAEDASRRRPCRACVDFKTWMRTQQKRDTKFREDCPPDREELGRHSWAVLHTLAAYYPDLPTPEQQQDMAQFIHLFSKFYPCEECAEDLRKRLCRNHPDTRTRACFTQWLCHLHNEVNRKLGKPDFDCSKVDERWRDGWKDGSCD
* hit, by the source's call. Rows were chosen to be rich in hits. Some 3.9% of all compounds tested hit in one or more screens of this group.

Results for N#CNc1nc(O)cc(=O)[nH]1 ?
H9c2 protect: -5; UBC9 SUMO inh: 14; NTR1 ag: 0

What do the screens show for `CN(Cc1ccccc1)S(=O)(=O)c1cc2c3c(c1)CCN3C(=O)CC2`?
H9c2 protect: 3; NTR1 ag: 0; ALR H2O2 inh: 6

How did CCc1c(O)nc(SCC(=O)NCc2ccco2)[nH]c1=O do in these assays?
H9c2 protect: -2; UBC9 SUMO inh: 13; NTR1 ag: -1; ALR H2O2 inh: 98*

How did O=C(c1ccc(NC(=O)C(c2ccccc2)c2ccccc2)cc1)c1ccc(C(=O)O)c(C(=O)O)c1 do in these assays?
H9c2 protect: 2; UBC9 SUMO inh: 9; NTR1 ag: 0; ALR H2O2 inh: 94*

Results for C/C(=N\Nc1cccc2cccnc12)c1ccc[nH]1 ?
H9c2 protect: -15; UBC9 SUMO inh: -24; NTR1 ag: 2; ALR H2O2 inh: 96*

How did CC(Oc1ccccc1F)c1nnc(SCC(=O)c2c(N)n(C3CC3)c(=O)[nH]c2=O)o1 (configuration not stated) do in these assays?
H9c2 protect: -8; NTR1 ag: 0; ALR H2O2 inh: 2

Results for CC1Cc2nc(SCC(=O)N3CCCC3)n(C)c(=O)c2S1 (configuration not stated) ?
H9c2 protect: 6; UBC9 SUMO inh: 14; NTR1 ag: 2; ALR H2O2 inh: 19

What do the screens show for `Cc1nnc(SCC(=O)N/N=C/c2cn(-c3ccccc3)nc2-c2ccccc2)n1-c1ccccc1`?
H9c2 protect: 54*; UBC9 SUMO inh: -25; NTR1 ag: 8; ALR H2O2 inh: -7

Results for CNC(=O)COC(=O)c1ccccc1Oc1ccccc1 ?
H9c2 protect: 7; UBC9 SUMO inh: 13; NTR1 ag: -3; ALR H2O2 inh: -11

How did O=c1c(C=NCc2cccnc2)c(C(F)(F)F)[nH]n1-c1nc2ccccc2s1 do in these assays?
H9c2 protect: -21; UBC9 SUMO inh: 5; NTR1 ag: 2; ALR H2O2 inh: 99*

What do the screens show for `CC(=O)CCN1CCOCC1`?
H9c2 protect: -5; UBC9 SUMO inh: 7; NTR1 ag: -1; ALR H2O2 inh: -2

How did O=C(CSc1nnc(SCc2ccccc2)s1)N/N=C/c1ccc(Cl)cc1Cl do in these assays?
H9c2 protect: -9; UBC9 SUMO inh: 3; NTR1 ag: 5; ALR H2O2 inh: -13

Results for O=Cc1ccc(-c2cccc(C(=O)O)c2)o1 ?
H9c2 protect: 4; UBC9 SUMO inh: 18; NTR1 ag: 2; ALR H2O2 inh: 1

Results for COc1ccc(-n2cc(-c3ccccc3)[nH]c2=S)cc1 ?
H9c2 protect: -5; UBC9 SUMO inh: 5; NTR1 ag: 0; ALR H2O2 inh: 85*

Results for Cc1ccc(S(=O)(=O)N2CCN(S(=O)(=O)N3CCCCC3)CC2)c(C)c1 ?
H9c2 protect: -10; UBC9 SUMO inh: -10; NTR1 ag: 2; ALR H2O2 inh: 100*

Results for O=C(NCc1ccco1)C1CC(=O)N(c2ccc(O)cc2)C1 (configuration not stated) ?
H9c2 protect: -3; UBC9 SUMO inh: 27; NTR1 ag: -1; ALR H2O2 inh: 99*

How did CCCn1cnc2cc(NCc3cccc(OC)c3O)ccc21 do in these assays?
H9c2 protect: -1; UBC9 SUMO inh: 7; NTR1 ag: 3; ALR H2O2 inh: 85*

How did C/C(N)=C(/C#N)C(=O)COC(=O)c1cc2c(s1)CCC(C)C2 (configuration not stated) do in these assays?
H9c2 protect: -8; UBC9 SUMO inh: -3; NTR1 ag: 2; ALR H2O2 inh: 96*

What do the screens show for `COc1ccc(C(=O)c2ccc3oc(-c4ccc(OC)cc4)c(C#CCCO)c3c2)cc1`?
H9c2 protect: -10; NTR1 ag: 15; ALR H2O2 inh: 2

Results for COc1ccc(C(=O)Oc2ccc[nH]c2=O)cc1 ?
H9c2 protect: 1; UBC9 SUMO inh: 10; NTR1 ag: -1; ALR H2O2 inh: -45

What do the screens show for `CCN1C(=O)c2ccc(C(=O)Nc3ccc(O)cc3C)cc2C1=O`?
H9c2 protect: 5; UBC9 SUMO inh: 7; NTR1 ag: 0; ALR H2O2 inh: 99*

Results for Cc1ccc(-n2nc(C)c(C(C)(O)C(F)(F)F)c2N)cc1 (configuration not stated) ?
H9c2 protect: -2; UBC9 SUMO inh: 5; NTR1 ag: 3; ALR H2O2 inh: -2

Results for Nc1ccccc1C(=O)NNc1c2ccccc2nc2ccccc12 ?
H9c2 protect: 9; UBC9 SUMO inh: 0; NTR1 ag: 5; ALR H2O2 inh: 98*

What do the screens show for `Cc1cccc2sc(N(CCCN(C)C)C(=O)c3ccc4ncsc4c3)nc12`?
H9c2 protect: 4; UBC9 SUMO inh: 20; NTR1 ag: -1; ALR H2O2 inh: -4

How did COc1ccc(/C=C2/SC(=S)N(CCCC(=O)Nc3ccc(O)cc3)C2=O)cc1OC do in these assays?
H9c2 protect: 4; UBC9 SUMO inh: -12; NTR1 ag: 5

What do the screens show for `Nc1ccccc1Sc1nc2ccccc2[nH]1`?
H9c2 protect: -1; UBC9 SUMO inh: -6; NTR1 ag: 2; ALR H2O2 inh: 12

How did O=C(Cn1cccc1C(=O)c1ccccc1)NCc1ccc(Cl)cc1 do in these assays?
H9c2 protect: 1; UBC9 SUMO inh: 4; NTR1 ag: 0; ALR H2O2 inh: 97*

What do the screens show for `O=C(NCCNc1nccc(C(F)(F)F)n1)c1cccs1`?
H9c2 protect: 2; UBC9 SUMO inh: 3; NTR1 ag: 0; ALR H2O2 inh: 1

How did Oc1ccc(Br)cc1-c1cc(-c2ccco2)[nH]n1 do in these assays?
H9c2 protect: -15; UBC9 SUMO inh: -10; NTR1 ag: 10; ALR H2O2 inh: 92*

Results for COc1cccc(C(=O)N/N=c2\oc3c(OC)cccc3cc2C(=O)NCc2ccccc2)c1 ?
H9c2 protect: 76*; UBC9 SUMO inh: 0; NTR1 ag: 3; ALR H2O2 inh: 0

How did COC(=O)c1cc(NC(=S)Nc2cc(Cl)cc(Cl)c2)cc(C(=O)OC)c1 do in these assays?
H9c2 protect: -27; UBC9 SUMO inh: 8; NTR1 ag: 0; ALR H2O2 inh: 1

What do the screens show for `COC(=O)c1cc(-c2c(C)nn(-c3ccccc3)c2C)n[nH]1`?
H9c2 protect: -5; UBC9 SUMO inh: 8; NTR1 ag: 0; ALR H2O2 inh: 86*

Results for COc1cccc(-n2ccnc2SCC(=O)Nc2cc(C)on2)c1 ?
H9c2 protect: 10; UBC9 SUMO inh: 18; NTR1 ag: 1; ALR H2O2 inh: 83*

Results for O=C(NNc1cc(Br)c(O)c(Br)c1)c1ccccc1 ?
H9c2 protect: -7; UBC9 SUMO inh: 13; NTR1 ag: 0; ALR H2O2 inh: 99*

How did O=C(COc1cccc(C(F)(F)F)c1)N1CCN(c2ccccc2O)CC1 do in these assays?
H9c2 protect: 1; UBC9 SUMO inh: -29; NTR1 ag: 2; ALR H2O2 inh: 98*
